Measured values taken from PubChem BioAssay (Tox21).
Inconclusive results are not listed. Active and inactive are the calls of the source. Unless noted, calls come from the whole dose curve; as a rule, active = well fitted curve in the direction sought with a large enough effect in the repeat runs; inconclusive = weak or mixed curves; inactive = no such curve, though single readings can be large; an effect the other way counts as inactive or inconclusive.

How the values were obtained:
[1] = molecular target: Thyrotropin receptor (Homo sapiens) (UniProt P16473); assay: qHTS assay to identify small molecule agonists of the thyroid stimulating hormone receptor (TSHR) signaling pathway (AID 1224843; calls by dose curve; note: nearly all actives have a fitted effect of over 45% in size)
Chain of Thyrotropin receptor (Homo sapiens) (P16473 whole entry, looked up): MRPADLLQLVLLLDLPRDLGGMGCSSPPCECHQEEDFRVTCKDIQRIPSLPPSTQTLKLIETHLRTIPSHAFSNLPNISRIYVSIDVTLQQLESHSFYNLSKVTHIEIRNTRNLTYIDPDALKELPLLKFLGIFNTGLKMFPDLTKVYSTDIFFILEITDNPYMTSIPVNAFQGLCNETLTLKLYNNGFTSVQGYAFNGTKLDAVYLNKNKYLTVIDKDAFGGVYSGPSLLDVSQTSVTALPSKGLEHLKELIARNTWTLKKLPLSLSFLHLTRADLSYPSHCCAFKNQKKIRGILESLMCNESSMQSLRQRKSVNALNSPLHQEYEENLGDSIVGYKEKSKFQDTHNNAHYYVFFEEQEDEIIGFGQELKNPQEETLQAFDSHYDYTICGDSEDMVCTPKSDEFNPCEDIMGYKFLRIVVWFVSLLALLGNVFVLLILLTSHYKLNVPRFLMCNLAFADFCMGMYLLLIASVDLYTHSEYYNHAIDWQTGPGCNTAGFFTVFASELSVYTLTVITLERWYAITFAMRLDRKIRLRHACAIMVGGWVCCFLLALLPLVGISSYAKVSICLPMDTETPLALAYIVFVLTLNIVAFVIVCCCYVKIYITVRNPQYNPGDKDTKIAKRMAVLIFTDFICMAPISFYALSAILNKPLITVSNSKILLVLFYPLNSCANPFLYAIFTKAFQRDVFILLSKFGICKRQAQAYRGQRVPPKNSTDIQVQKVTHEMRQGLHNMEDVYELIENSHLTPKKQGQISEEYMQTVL
Outline: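 HEK293/TSHR, 800 cells/well; cpd 30 min RT; add cAMP-d2 + anti-cAMP-cryptate, 1 h RT; fluorescence read on plate reader. 15-pt titration, n=3.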

[2] = qHTS assay to identify small molecule agonists of the hypoxia (HIF-1) signaling pathway (AID 1224846; active = well fitted activation curve with a large enough effect in the signal ratio in the repeat runs, not every such curve was filed as active; the % refers to the signal ratio)
Outline: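 Agonist mode reporter screen. ME-180 cells stably expressing bla under HRE control received test compounds in DMSO for 17 hrs (37C, 5% CO2), and beta-lactamase activity was then detected with the CCF4-AM FRET substrate.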

[3] = qHTS assay to identify small molecule agonists of H2AX - cell viability counter screen (AID 1224847; calls by dose curve; note: top concentration of the series differs between compounds; nearly all actives have a fitted effect of over 30% in size)
Outline: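 Counter-screen for viability: CellTiter-Glo ATP luminescence read after 3 h compound treatment (15-point titration, 0.76% DMSO final) of CHO-K1 cells at 37C, with 30 min room-temperature reagent incubation.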

[4] = qHTS assay to identify small molecule antagonists of the estrogen related receptor (ERR) signaling pathway from Tox21 library (AID 1224848); note: nearly all actives have a fitted effect of over 50% in size; note: potency is the fitted concentration of half-maximal effect
Outline: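 Compounds dissolved in DMSO are pin-transferred onto ERR reporter cells (2,000 per well) that have settled for 6 h at 37 C. Plates then incubate 18 h at 37 C before ONE-Glo luciferase reagent and a luminescence read 30 min later.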

[5] = qHTS assay to identify small molecule agonists of the estrogen related receptor (ERR) signaling pathway from Tox21 library (AID 1224849; calls by dose curve; note: nearly all actives have a fitted effect of over 15% in size); details: ERR reporter cell line, ONE-Glo luciferase, 18 h; at 92.4 µM (top of the series) unless noted
Outline: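 Quantitative HTS in agonist format: NTP ERR cell line, compounds transferred in DMSO after 6 h plating, 18 h incubation at 37 C, ONE-Glo luminescence endpoint.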

[6] = qHTS RealTime-Glo MT Cell Viability Assay in HEK293 cells - 32 hour (AID 1224868); note: nearly all actives have a fitted effect of over 50% in size; note: potency is the fitted concentration of half-maximal effect
Outline: (§1)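 HEK293 cells were seeded at 600 cells/well together with NanoLuc luciferase and cell-permeant prosubstrate, preincubated 5 h at 37 C/5% CO2, then given compound in DMSO by pintool. Luminescence from viable-cell prosubstrate reduction was read repeatedly over 40 h.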

[7] = A CellTox Green Cytotoxicity Assay to monitor cytotoxicity in HEK293 cells - 0 hour (AID 1224869); note: nearly all actives have a fitted effect of over 50% in size
Outline: (§2)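 Dead-cell fluorescence measured kinetically: asymmetric cyanine dye, HEK293, 600 cells/well, 5 h settle, 23 nL cpd/DMSO, 37 C, reads 0–40 h every 8 h.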

[8] = qHTS RealTime-Glo MT Cell Viability Assay in HepG2 cells - 40 hour (AID 1224870); note: nearly all actives have a fitted effect of over 50% in size
Outline: (§3)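 HepG2 cells (600/well) mixed with RealTime-Glo MT reagent, settled 5 h at 37 C/5% CO2 before compound addition. Nonlytic NanoLuc luminescence from viable-cell prosubstrate reduction read repeatedly during 40 h treatment at 37 C.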

[9] = qHTS RealTime-Glo MT Cell Viability Assay in HEK293 cells - 16 hour (AID 1224872); note: nearly all actives have a fitted effect of over 50% in size; note: potency is the fitted concentration of half-maximal effect
Outline: as §1

[10] = qHTS RealTime-Glo MT Cell Viability Assay in HEK293 cells - 40 hour (AID 1224874); details: RealTime-Glo luminescence; max response: hits give low values; note: nearly all actives have a fitted effect of over 50% in size; note: potency is the fitted concentration of half-maximal effect
Outline: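 600 HEK293 cells per well, dispensed already mixed with RealTime-Glo MT reagents. Compound dosing came 5 h later. The same wells were read for luminescence at 0, 8, 16, 24, 32 and 40 h of exposure at 37 C.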

[11] = A CellTox Green Cytotoxicity Assay to monitor cytotoxicity in HepG2 cells - 16 hour (AID 1224876); note: nearly all actives have a fitted effect of over 45% in size
Outline: (§4)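 First, HepG2 cells (600/well) mixed with reagent were plated; second, after 5 h at 37 C they received compounds via pintool; third, fluorescence was measured at 0 h through 40 h at 8 h intervals.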

[12] = qHTS RealTime-Glo MT Cell Viability Assay in HepG2 cells - 32 hour (AID 1224877); note: nearly all actives have a fitted effect of over 55% in size
Outline: (§5)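 HepG2 cells were seeded at 600 cells/well together with NanoLuc luciferase and a cell-permeant prosubstrate, preincubated 5 h at 37 C/5% CO2, then pin-dosed with compounds in DMSO. Nonlytic luminescence from viable cells was read at each time point.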

[13] = A CellTox Green Cytotoxicity Assay to monitor cytotoxicity in HepG2 cells - 24 hour (AID 1224878); note: nearly all actives have a fitted effect of over 45% in size
Outline: as §4

[14] = A CellTox Green Cytotoxicity Assay to monitor cytotoxicity in HepG2 cells - 40 hour (AID 1224879); note: nearly all actives have a fitted effect of over 40% in size; note: potency is the fitted concentration of half-maximal effect
Outline: as §4

[15] = qHTS assay to identify small molecule agonists of the hypoxia (HIF-1) signaling pathway - cell viability counter screen (AID 1224844; calls by dose curve; note: nearly all actives have a fitted effect of over 50% in size)
Outline: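 Viability counter screen: HRE-bla ME-180 cells plated 5 hrs before compound addition, treated 17 hrs at 37C and 5% CO2, then CellTiter-Glo added after the FRET reporter read; luminescence after 30 min.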

[16] = qHTS RealTime-Glo MT Cell Viability Assay in HepG2 cells - 24 hour (AID 1224867); note: nearly all actives have a fitted effect of over 50% in size; note: potency is the fitted concentration of half-maximal effect
Outline: as §5

[17] = A CellTox Green Cytotoxicity Assay to monitor cytotoxicity in HEK293 cells - 40 hour (AID 1224871); note: nearly all actives have a fitted effect of over 45% in size
Outline: as §2

[18] = qHTS RealTime-Glo MT Cell Viability Assay in HepG2 cells - 8 hour (AID 1224873); note: nearly all actives have a fitted effect of over 55% in size
Outline: as §3

[19] = A CellTox Green Cytotoxicity Assay to monitor cytotoxicity in HEK293 cells - 24 hour (AID 1224875); note: nearly all actives have a fitted effect of over 45% in size
Outline: as §2

[20] = qHTS assay to identify small molecule agonists of H2AX (AID 1224845; active = well fitted activation curve with a large enough effect in the signal ratio in the repeat runs, not every such curve was filed as active; the % refers to the signal ratio)
Outline: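 Wild-type CHO-K1 cells, plated overnight, exposed 3hr at 37C to 15 concentrations (0.76% DMSO final). Lysed, then HTRF anti-pH2AX (S139) cryptate and anti-H2AX-d2 antibodies, 24 hr room temperature; 665/620 nm emission read.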
% is set by controls: 0 for no effect and ±100 for the full control effect.

Oc1ccc(Nc2ccccc2)cc1
inactive: Potency [1] | outcome [2] | Potency [3] | activity change, positive = activation [5] -35.9% | Potency [7] | Potency [8] | Potency [11] | Potency [12] | Potency [13] | Potency [14]
active: Potency [4] 24.3 µM | Potency [6] 21.9 µM | Potency [9] 19.5 µM | Potency [10] 19.5 µM

CC(C)c1nnc2ccc(-c3ocnc3-c3cc(F)ccc3F)cn12
active: Potency [9] 17.4 µM | Potency [10] 19.5 µM
inactive: Potency [1] | Potency [15] | activity change, positive = activation [5] -31.4% | Potency [16] | Potency [8] | Potency [17] | Potency [18] | Potency [19] | Potency [11] | Potency [12] | Potency [13] | Potency [14]

COC(=O)Nc1nc2ccc(C(=O)c3cccs3)cc2[nH]1
active: Potency [6] 0.169 µM | Potency [10] 0.134 µM | Potency [14] 0.107 µM
inactive: Potency [1] | Potency [3] | Potency [4] | activity change, positive = activation [5] -4.13% [at 42.5 µM] | Potency [16] | Potency [7] | Potency [8] | Potency [17] | Potency [18] | Potency [19] | Potency [11] | Potency [12] | Potency [13]

C[C@@H]1C[C@H]2[C@@H]3CCC4=CC(=O)C=C[C@]4(C)[C@@]3(F)[C@@H](O)C[C@]2(C)[C@H]1C(=O)CO
inactive: Potency [1] | Potency [20] | Potency [3] | Potency [16] | Potency [6] | Potency [7] | Potency [8] | Potency [17] | Potency [9] | Potency [18] | max response [10] -9.79% | Potency [19] | Potency [11] | Potency [12] | Potency [13] | Potency [14]

CCc1nn(CCCN2CCN(c3cccc(Cl)c3)CC2)c(=O)n1CCOc1ccccc1
inactive: Potency [1] | Potency [20] | outcome [2] | Potency [19] | Potency [11] | Potency [13]
active: Potency [16] 23.9 µM | Potency [6] 8.49 µM | Potency [9] 8.49 µM | Potency [10] 8.49 µM

CCCCC(CC)C(=O)OCCOCCOCCOCCOC(=O)C(CC)CCCC (stereo not drawn)
active: Potency [4] 30.6 µM
inactive: Potency [15] | Potency [20] | outcome [2] | Potency [3] | activity change, positive = activation [5] -33% | Potency [16] | Potency [7] | Potency [8] | Potency [18] | Potency [19] | Potency [11] | Potency [12] | Potency [13] | Potency [14]

CC(C)CCCC(=O)O
inactive: Potency [15] | Potency [20] | outcome [2] | Potency [3] | Potency [4] | activity change, positive = activation [5] 0.997% | Potency [16] | Potency [6] | Potency [8] | Potency [17] | Potency [9] | max response [10] -12.3% | Potency [19] | Potency [11] | Potency [12] | Potency [13] | Potency [14]

CCOC(=O)N1CCC(n2c(=O)[nH]c3cc(Cl)ccc32)CC1
inactive: Potency [1] | Potency [15] | Potency [16] | Potency [8] | Potency [17] | Potency [18] | Potency [19] | Potency [11] | Potency [12] | Potency [13] | Potency [14]
